Laboratory results taken from PubChem BioAssay (NCI).
About 83,000 compounds went through this panel and 20% of them were active in at least one assay; those are over-represented in the sample as a whole.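 Plates (96-well) were seeded with cells, treated with compound at one concentration, and incubated for 48 hours before percent growth was determined.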 A number with no mark means an inactive call. The source made the active and inactive calls. How the source made its calls: active means growth percent below 10; inactive means the rest.

How the values were obtained:
Experiment in all cases: NCI-60 one-dose screen, 48 h (100 = growth as untreated, 0 = no growth, -100 = all killed)
Settings in all cases: 10 µM unless noted
[1] = test system: SK-MEL-2 melanoma
[2] = test system: EKVX NSCLC
[3] = test system: SN12C renal
[4] = test system: UO-31 renal
[5] = test system: TK-10 renal
[6] = test system: ACHN renal
[7] = test system: CAKI-1 renal
[8] = test system: A498 renal
[9] = test system: CCRF-CEM leukemia
[10] = test system: MOLT-4 leukemia

SMILES	growth [1]	growth [2]	growth [3]	growth [4]	growth [5]	growth [6]	growth [7]	growth [8]	growth [9]	growth [10]
Clc1cccc(C2Cc3cnccc3-c3[nH]c4ccncc4c32)c1 (stereo not given)	61%	42.9%	56.4%	39.1%	53.3%	42.1%	50.8%	39%	49.7%	9.28% (active)
CC(O)Cc1c[nH]c(=O)[nH]c1=O (stereo not given)	115%	106%	110%	100%	123%	97.9%	99.6%	87.8%	122%	101%
CN(C)C1CN(C(=O)c2cc(-c3ccc4ncnc(N5CCc6cc(F)c(Cl)cc65)c4c3)cnc2N)C1	-11.5% (active)	10.1%	11.1%	7.34% (active)	5.66% (active)	10.8%	0.593% (active)	-78.2% (active)	15.7%	4.86% (active)
O=C1/C(=C/c2ccc(Cl)cc2)CN(C(=O)C(Cl)Cl)C/C1=C\c1ccc(Cl)cc1	-15% (active)	-60% (active)	-75.7% (active)	-99.7% (active)	-83.7% (active)	-100% (active)	-71% (active)	-95.8% (active)	7% (active)	-12.5% (active)
CCOC(=O)CC1CSC(N/N=C/c2ccc(F)c(Br)c2)=N1 (stereo not given)	104%	104%	114%	82.9%	102%	106%	95.5%	95.7%	90%	88.5%
CC1=Nc2cnc(Nc3ccc(N4CCCCC4)cc3)nc2Nc2ccccc21	86%	68.8%	69.7%	49.7%	97.3%	68.1%	79.3%	55.8%	31.5%	26.7%
C=C1CC[C@@H]2C(C)(C)[C@H](O)CC[C@@]2(C)[C@@H]1COc1ccc2ccc(=O)oc2c1	63.8%	57.8%	67.3%	-3.4% (active)	96.3%	49%	39.6%	64.5%	26.2%	31.6%
Cc1nc2ccccc2c(/C=C/c2ccc(F)cc2)c1C(=O)/C=C/c1ccccc1	14.2%	38.2%	22.2%	27.4%	23.2%	11.6%	24.7%	55.5%	7.91% (active)	4.66% (active)
COc1ccc2c(c1)CC[C@@H]1[C@@H]2CC[C@]2(C)c3c(cc(C#N)c4c3sc3ccccc34)C[C@@H]12	109%	103%	104%	85%	107%	105%	103%	109%	82.3%	92.1%
Cc1cc(NCCCNc2ccnc3cc(Cl)ccc23)nc(Nc2ccc(C(=O)N3CCCCC3)cc2)n1	75.7%	48.4%	36.6%	57.6%	5.49% (active)	43.2%	76.2%	66.9%	14.4%	20.7%
CCOC(=O)c1c(C)nc2ccccc2c1/C=C/c1ccc(F)cc1	75.2%	60.3%	77.1%	62.8%	82.3%	75.5%	67.7%	75.4%	67.8%	42.8%
CN1CC(c2ccc(Br)cc2)C(C(=O)c2ccc(Br)cc2)C12C(=O)Nc1ccccc12 (stereo not given)	82.9%	70.1%	70%	48.3%	92.1%	79.6%	46.9%	88.9%	80.2%	64.3%
Nc1cccc(-c2ccc(COc3ccc(CC4SC(=O)NC4=O)cc3)cc2)c1 (stereo not given)	52.3%	62.2%	68.6%	53.3%	91.5%	62.6%	47.3%	110%	52.3%	43.2%
